Assay outcomes as filed in PubChem BioAssay.
gsp agonist – qHTS for Agonist of gsp, the Etiologic Mutation Responsible for Fibrous Dysplasia/McCune-Albright Syndrome: qHTS; gsp mutant cells, cAMP HTRF, 30 min; Potency, µM (series often up to 76.9 µM), without a hit: top-dose activation (cAMP increase), hits mostly activators; hit rate 0.13% among 340,000; AID 624287, 2012; active = well fitted activation curve with a large enough effect; inconclusive = small, poorly fitted or top-dose-only effect, or another doubt; inactive = no such curve, though single readings can be large or run the other way; cell line not stated here;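 note: phosphodiesterase inhibitor Ro 20-1724 added with compounds to block cAMP breakdown; potency is the fitted concentration of half-maximal effect; nearly all actives have a fitted effect of over 60% in size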
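Cells in DMEM/10% FBS with G418 were pretreated with compounds in DMSO plus […] (300 uM stock) for 30 min at 37C. cAMP was measured by HTRF (cAMP-d2 plus anti-cAMP antibody-K) after 30 min at room temperature.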
gsp antag – qHTS for Antagonists of gsp, the Etiologic Mutation Responsible for Fibrous Dysplasia/McCune-Albright Syndrome: qHTS | hit rate 0.4% among 340,000 | gsp-mutant cells, cAMP HTRF, 30 min | Potency, µM (titrated, usually from 76.9 µM), without a hit: at the top dose activity change, negative = inhibition, most hits filed as inhibitors | AID 624288, 2012; calls by dose curve; cell line not stated here;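 note: intracellular cAMP measured with PDE inhibitor Ro 20-1724 present during compound exposure; potency is the fitted concentration of half-maximal effect; % is set by controls: 0 for no effect and ±100 for the full control effect; nearly all actives have a fitted effect of over 65% in size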
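Measurement of cellular cAMP by homogeneous time-resolved fluorescence following a 30 min compound exposure at 37C. The PDE inhibitor […] was present throughout; the assay buffer was DPBS with 0.05% BSA and 0.005% Tween 20.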
RXFP1 ag – qHTS Assay for Agonists of the Relaxin Receptor RXFP1; Relaxin receptor 1 (Homo sapiens), Q9HBX9; HEK293T-RXFP1 cAMP TR-FRET, 30 min; response scale: percent of porcine relaxin response, buffer zero; Potency, µM (top dose mostly 57.5 µM), without a hit: top-dose activation, most hits filed as activators; hit rate 0.3% among 370,000; AID 2676, 2010; active = well fitted activation curve with a large enough effect; inconclusive = small, poorly fitted or top-dose-only effect; note: potency is the fitted concentration of half-maximal effect; % is set by controls: 0 for no effect and ±100 for the full control effect; nearly all actives have a fitted effect of over 60% in size
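HEK293 cells stably expressing RXFP1, treated 30 min at 37C with compounds plus PDE4 inhibitor Ro 20174; cAMP measured by HTRF TR-FRET. Normalized to buffer and 29 nM porcine relaxin; EC50 by Hill fit.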
pAkt inh – HTS Assay for Inhibitors of Akt Phophorylation: Primary Screen | hit rate 0.32% among 360,000 | activity change, % for hits at 50 µM | Neuro2A IGF-stimulated pAkt S473 HTRF, 20 min; hits give low values | AID 651550, 2012; in the data active = activity change below about -80%; inconclusive = mostly about -51% to -80%; note: % is set by controls: 0 for no effect and ±100 for the full control effect
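Neuro2A cells (4,500/well, DMEM with 0.5% FBS) were treated with compound at a single 50 µM final concentration, stimulated with 6 nM IGF for 20 min at 37 °C, and lysed. Phospho-Akt Ser473 was read by HTRF as 665/615 ratio ×10^4.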
RXFP1 antagonist – qHTS Assay for Antagonists of the Relaxin Receptor RXFP1. Relaxin receptor 1 (Homo sapiens), Q9HBX9. HEK293-RXFP1, relaxin-stimulated cAMP HTRF, 30 min; hits give low values. activity change, negative = inhibition, % at 57.5 µM. hit rate 0.59% among 350,000. AID 1259400, 2018;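 active = activity change of -60% or lower, but not beyond a set lower limit; inconclusive = change between -60% and -40%, or beyond the set limit; inactive = change above -40%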; note: % is set by controls: 0 for no effect and ±100 for the full control effect
TSHR antagonist – Antagonists of the Thyroid Stimulating Hormone Receptor: HTS campaign. TSHR-expressing cells, TSH-stimulated cAMP HTRF, 2 h; hits give low values. hit rate 0.2% among 330,000. activity change, negative = inhibition, % at 11.5 µM. Thyrotropin receptor (Homo sapiens), P16473;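 active = activity change below a set negative limit, meaning inhibition stronger than a set level, cut at about -70% in these data; inconclusive = activity change between two set negative limits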; note: % is set by controls: 0 for no effect and ±100 for the full control effect
Target sequence (P16473 whole entry, looked up): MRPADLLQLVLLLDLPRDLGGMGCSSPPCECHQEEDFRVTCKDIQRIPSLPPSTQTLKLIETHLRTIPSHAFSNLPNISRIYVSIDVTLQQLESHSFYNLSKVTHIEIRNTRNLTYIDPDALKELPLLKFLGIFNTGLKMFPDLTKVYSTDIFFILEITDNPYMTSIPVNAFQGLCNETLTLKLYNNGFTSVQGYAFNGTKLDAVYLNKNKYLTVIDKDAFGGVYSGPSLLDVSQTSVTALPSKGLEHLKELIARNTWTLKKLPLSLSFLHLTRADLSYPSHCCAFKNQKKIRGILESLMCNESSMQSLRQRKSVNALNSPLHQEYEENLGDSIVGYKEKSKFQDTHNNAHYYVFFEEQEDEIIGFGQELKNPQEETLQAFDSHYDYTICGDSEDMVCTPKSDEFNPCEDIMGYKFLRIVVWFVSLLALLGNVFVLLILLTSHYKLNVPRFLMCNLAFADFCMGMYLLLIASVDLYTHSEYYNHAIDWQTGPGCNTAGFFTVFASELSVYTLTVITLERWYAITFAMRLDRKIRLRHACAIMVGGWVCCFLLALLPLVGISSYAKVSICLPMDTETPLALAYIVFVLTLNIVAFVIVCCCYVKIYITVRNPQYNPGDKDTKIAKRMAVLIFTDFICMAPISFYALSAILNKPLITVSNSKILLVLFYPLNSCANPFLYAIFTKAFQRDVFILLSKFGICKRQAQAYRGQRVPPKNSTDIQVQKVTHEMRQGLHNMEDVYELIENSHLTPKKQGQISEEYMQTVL
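Freshly harvested TSHR cells receive pin-tooled compound, then EC80 TSH at 4nM final. After 2 hours at 37 deg C, antibody in lysis buffer and cAMP-d2 are added; 30 minutes at ambient temperature precede the HTRF read.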
Starred values were filed as active, the others as inactive; i = inactive; ? = inconclusive; / = not tested or not shown; [ ] = dose if it differs, or a comment. This is a sample that favours compounds with a hit; in the whole collection about 1.3% have one here.

SMILES | gsp agonist | gsp antag | RXFP1 ag | pAkt inh | RXFP1 antagonist | TSHR antagonist
CCOC(=O)N1CCN(C(=O)CSc2ccc3nnc(CCNC(=O)c4ccccc4)n3n2)CC1 | 13µM* | 10% | ? | i | -6 | 5
CC(=O)c1cccc(NC(=O)c2nc3ccccc3n(C)c2=O)c1 | / | / | 16µM* | / | 22 | /
CCOC(=O)C(=CNc1ccccc1C)C(=O)OCC | 35% | 20µM* | 3% | i | -15 | 4
Nc1sc2c(c1C(=O)NC1CCS(=O)(=O)C1)CCC2 (stereo unspecified) | 3% | -7% | 2% | -130%* | -1 | 0
CCOC(=O)c1nc(C)sc1-c1ccnn1S(=O)(=O)c1ccc(C)cc1 | -9%[15.4 µM] | -5% | 0% | i | -9 | -78*
CC1(C)O[C@@H]2C[C@H]3[C@@H]4CCC5=CC(=O)CC[C@]5(C)[C@@]4(F)[C@@H](O)C[C@]3(C)[C@]2(C(=O)CCl)O1 | / | -21% | -3% | i | -73* | -3
CCC12CN3CC(CC)(CN(C1)C3c1ccc(OC(C)C)cc1)C2=O (stereo unspecified) | -11% | -6% | -1% | -112%* | -5 | 0
Cc1cc(Cl)ccc1Nc1ncnc2onc(C)c12 | / | / | 0% | / | -20 | /
CCOc1ccccc1C(=O)Nc1ccc(C(=O)c2ccccc2)cc1 | -13% | 25µM* | 4% | i | -2 | 21
COc1ccc(CN2CCCN(C)CC2)c(OC)c1C | -48% | 10% | 1% | i | 1 | -119*
CCC(=O)N1CCc2cc(S(=O)(=O)N(C)c3ccc(OC)cc3OC)ccc21 | 1% | -21% | -2% | i | -4 | 3
CC(C)Oc1ccc(C(=O)/C=C2/C(=O)Nc3ccccc32)cc1 | ? | -3% | 3% | i | ? | -7
C=CCn1c(SCC(=O)NCC(=O)OCC)nnc1-c1cccc(OC)c1 | -24% | 0% | 0% | i | -1 | -1
CC(C)[C@@H]1CC[C@@H](C)CC1=O | / | / | / | / | 17 | /
CC(=O)OCCCNc1cc(Sc2nc3ccccc3s2)c2nonc2c1[N+](=O)[O-] | 13% | 13% | 9% | i | -16 | -4
Cc1ccc(NC(=O)C(C)N2C(=O)c3ccccc3C2=O)c(C)c1 (stereo unspecified) | 9% | 5% | 5% | i | 2 | -7
NC1(c2ccc(-c3nc4ccn5c(=O)[nH]nc5c4cc3-c3ccccc3)cc2)CCC1 | / | / | / | / | -62* | /
CC1=NN(C(N)=S)C(=O)C1N=Nc1c(C)cc(C)cc1C (stereo unspecified) | -40% | 3% | 0% | i | -1 | 9
O=C(CN1C(=O)CCc2cc(S(=O)(=O)N3CCOCC3)ccc21)NCc1ccccc1Cl | / | / | 3% | / | / | /
NC(=O)c1ccc(Cc2ncc(C(F)(F)F)cc2Cl)s1 | -20% | 3% | 1% | -106%* | 0 | -10
NC(=O)C1CCN(c2nc(-c3ccc(Cl)cc3)cs2)CC1 | / | / | / | / | / | -4
O=C(Nc1ccc(Cc2ccncc2)cc1)c1ccc(S(=O)(=O)N2CCCC2)cc1 | 8% | 50µM* | 1% | i | -61* | -20
O=C1OCC/C1=C\c1ccc(O)cc1 | 6% | 1% | -3% | i | 2 | 4
COc1ccc(C(=O)NNC(=O)CN2CCN(c3nc(-c4ccccc4)cs3)CC2)cc1 | -28% | 3% | 0% | i | -8 | 8
O=C(Nn1cnnc1)c1cc2cc(Br)ccc2oc1=O | ? | 3% | 1% | -93%* | 11 | 15
SMILES | gsp agonist | gsp antag | RXFP1 ag | pAkt inh | RXFP1 antagonist | TSHR antagonist
COC(=O)c1ccc(-n2c(CCC(=O)O)ccc2-c2ccc(C)cc2)cc1 | -23% | 32µM* | 1% | i | 0 | -2
O=C(c1ccc(Cl)c(S(=O)(=O)N2CCc3ccccc32)c1)N1CCN(c2ccccc2O)CC1 | -8%[15.4 µM] | ? | / | i | -15 | -12
CCOc1c(C)cc2[nH]c(CCC(=O)O)nc2c1C | -19% | 10% | 3% | -112%* | 6 | 13
CN(Cc1ccccc1)C(=O)COC(=O)c1cc(S(=O)(=O)N(C)C)ccc1N1CCCC1 | 2%[15.4 µM] | -7% | 0% | i | 3 | 5
COc1ccc(COc2ccccc2C(=O)NCc2ccccc2)cc1F | -29% | 28µM* | 1% | i | 1 | 3
COC(=O)C1=C(C)N(c2cccc(Cl)c2)C(=O)C1 | -17% | -18% | 0% | -118%* | 0 | -6
O=C(O)c1ccc(OCCN2CCCCC2)cc1 | / | / | / | / | 6 | /
CCOC(=O)Cc1nnc(Nc2cccc(C)c2)c2ccccc12 | 3% | -14% | 0% | -109%* | 10 | /
CS(=O)(=O)c1ccc(-c2sc3cc4c(cc3c2C(=O)NN2CCOCC2)OCO4)cc1 | 7% | -7% | / | i | / | 14
Oc1ccc(/C=N/n2c(-c3ccco3)csc2=Nc2cccnc2)c(O)c1 | -4%[15.4 µM] | ? | 0% | i | -62* | -7
O=C(Nc1ccc(F)c(Cl)c1)Nc1csc2ccccc12 | 8%[15.4 µM] | 35µM* | 0% | i | -40 | -22
CC(C)CNC(=O)C1CCN(c2ccc(S(=O)(=O)N3CCOCC3)cc2)CC1 | 2% | -2% | 0% | i | 6 | -77*
O=[N+]([O-])c1c(Nc2ccccc2O)cc(Cl)c2nonc12 | -18% | -21% | -2% | i | -75* | -77*
O=C(CCS(=O)(=O)c1ccccc1)N(CCCN1CCOCC1)c1nc2c(F)cccc2s1 | -5% | 1% | 1% | i | -74* | -6
O=C(Nc1ccccc1N1CCN(C(=O)c2ccccc2)CC1)c1ccc(Cl)cc1 | -2% | ? | 3% | i | 2 | -7
COc1ccc(NS(=O)(=O)c2cccc(C(=O)NCC(c3ccco3)N3CCCCC3)c2)cc1 (stereo unspecified) | -14%[15.4 µM] | -5% | 1% | i | -73* | -6
Cc1cc(C)c(NC(=O)COC(=O)Cc2cccs2)c(C)c1 | -5%[15.4 µM] | 8% | 0% | i | -109* | 8
